Experimental data published in PubChem BioAssay (Tox21).
Where “and” joins values, the source holds several entries; their conditions need not be identical. Identical values can stand only once. Inconclusive results are not listed. Calls of active or inactive are those of the source. Unless noted, calls follow the shape of the dose curve; as a rule, active = well fitted curve in the direction sought with a large enough effect in the repeat runs; inconclusive = weak or mixed curves; inactive = no such curve, though single readings can be large; an effect the other way counts as inactive or inconclusive.

Assays:
[1] = biological target: Progesterone receptor (Homo sapiens) (UniProt P06401); assay: qHTS assay to identify small molecule antagonists of the progesterone receptor (PR) signaling pathway (AID 1346795; active = well fitted inhibition curve with a large enough effect in the signal ratio in the repeat runs, not every such curve was filed as active; the % refers to the signal ratio)
Outline: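 Read-out is fluorescence from the LiveBLAzer B/G FRET substrate, cleaved by a UAS-controlled beta-lactamase in PR-UAS-bla HEK293T cells after 16 hr exposure to compound plus 1 nM promegestone (final), followed by 2 hr at room temperature.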

[2] = qHTS assay to identify small molecule antagonists of the progesterone receptor (PR) signaling pathway - cell viability counter screen (AID 1346798);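 also: HEK293T PR-UAS-bla cells stimulated with the agonist R5020; series mostly up to about 92 µM; nearly all actives have a fitted effect of over 50% in size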
Outline: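 HEK293T PR-UAS-bla, 2% charcoal-stripped FBS; 4 hr pre-plate; cpd + R5020, 16 h 37C; LiveBLAzer read first; then CellTiter-Glo 30 min RT, luminescence.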

[3] = qHTS assay to identify small molecule agonists of the progesterone receptor (PR) signaling pathway - cell viability counter screen (AID 1346799; calls by dose curve; also: nearly all actives have a fitted effect of over 45% in size)
Outline: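 Luminescence from CellTiter-Glo, added after the beta-lactamase FRET read in the same wells, gave cytotoxicity in PR-UAS-bla HEK293T cells treated with compounds for 16 hr at 37C.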

[4] = qHTS assay to identify small molecule antagonists of the TGF-beta/Smad signaling pathway - cell viability counter screen (AID 1346824); also: nearly all actives have a fitted effect of over 50% in size
Outline: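 Cytotoxicity counter-screen run in the same wells as the beta-lactamase Smad reporter read: CellTiter-Glo luminescence after 30 min at room temperature. HEK 293T SBE-bla cells had 5 hr compound exposure at 37 C with TGF-beta1 (0.25 ng/mL stock).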

[5] = qHTS assay to identify small molecule agonists of the TGF-beta/Smad signaling pathway - cell viability counter screen (AID 1346829); also: top concentration of the series differs between compounds; nearly all actives have a fitted effect of over 45% in size
Outline: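 Here the cytotoxicity of library compounds is measured in SBE-bla HEK 293T cells treated for 5 hr, using CellTiter-Glo added to wells already read for the beta-lactamase reporter.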

[6] = qHTS assay to identify small molecule agonists of the TGF-beta/Smad signaling pathway (AID 1346859; active = well fitted activation curve with a large enough effect in the signal ratio in the repeat runs, not every such curve was filed as active; the % refers to the signal ratio; also: series mostly up to about 77 µM)
Outline: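 SBE-bla HEK 293T, 4,000 cells/well, plated o/n; cpd in DMSO, 5 hr, 37 C/5% CO2; B/G FRET substrate 2 hr RT; ex 405, em 460/530 nm.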

[7] = biological target: Thyrotropin-releasing hormone receptor (Homo sapiens) (UniProt P34981); assay: qHTS assay to identify small molecule antagonists of the thyrotropin-releasing hormone receptor (TRHR) signaling pathway (AID 1346877; active = well fitted inhibition curve with a large enough effect in the repeat runs, not every such curve was filed as active; also: series mostly up to about 51 µM)
Outline: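 TRHR-expressing HEK293 cells were seeded, cultured 18 h at 37 °C, then loaded with calcium dye for 2 h. Compounds were pre-incubated 5 min at room temperature before 1 nM TRH (final) was added, and kinetic fluorescence was recorded for 3 min.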

[8] = biological target: Thyrotropin-releasing hormone receptor (Homo sapiens) (UniProt P34981); assay: qHTS assay to identify small molecule agonists of the thyrotropin-releasing hormone receptor (TRHR) signaling pathway (AID 1346891; calls by dose curve; also: series mostly up to about 58 µM)
Outline: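 Intracellular calcium rise, read as fluorescence every second for 3 min, served as the agonist signal in dye-loaded HEK293 cells expressing TRHR; each compound ran at 15 concentrations in triplicate.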

[9] = Human pregnane X receptor (PXR) small molecule agonists, qHTS cell viability counter screen (AID 1346977); also: nearly all actives have a fitted effect of over 50% in size; also: potency is read from the fitted curve at half-maximal effect
Outline: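 PXR-Luc HepG2, 2,000 cells/well, 5% charcoal-stripped FBS; 5hr settle; cpd 24hr, 37C/5% CO2; CellTiter-Fluor at 23hr, read 1hr later (fluorescence).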

[10] = Caspase-3/7 induction in HepG2 cells by small molecules, qHTS assay (AID 1346978); also: nearly all actives have a fitted effect of over 15% in size; also: potency is read from the fitted curve at half-maximal effect
Outline: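 Caspase-3/7 induction was measured by Caspase-Glo 3/7 luminescence (30 min, room temperature) after a 17 hr compound exposure of wild-type HepG2 cells seeded at 2,000 per well and pre-incubated 5 hr.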

[11] = Caspase-3/7 induction in CHO-K1 cells by small molecules, qHTS cell viability counter screen (AID 1346979); also: nearly all actives have a fitted effect of over 35% in size; also: potency is read from the fitted curve at half-maximal effect
Outline: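 Cells (CHO-K1, wild type) are plated at 1,500 per well and incubated 5hr. Test compounds in DMSO are then pinned in, followed by 16hr at 37C and 5% CO2. Viability is read by CellTiter-Fluor fluorescence after 1hr.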

[12] = Caspase-3/7 induction in CHO-K1 cells by small molecules, qHTS assay (AID 1346980); also: nearly all actives have a fitted effect of over 15% in size; also: potency is read from the fitted curve at half-maximal effect
Outline: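 Luminescent Caspase-Glo 3/7 read (30min, room temperature) quantified apoptosis induction. Cells were wild-type CHO-K1, treated with compound for 17hr at 37 C and 5% CO2.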

[13] = Caspase-3/7 induction in HepG2 cells by small molecules, qHTS cell viability counter screen (AID 1346981); also: nearly all actives have a fitted effect of over 30% in size; also: potency is read from the fitted curve at half-maximal effect; as to activity change, negative = cytotoxicity: series mostly up to about 92 µM
Outline: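 Wild-type HepG2 cells (2,000/well) were allowed to settle for 5 hr at 37 C, 5% CO2, then dosed with compounds in DMSO by pin transfer. After 16 hr at 37 C, CellTiter-Fluor was added and fluorescence read 1 hr later.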

[14] = biological target: Nuclear receptor subfamily 1 group I member 2 (Homo sapiens) (UniProt O75469); assay: Human pregnane X receptor (PXR) small molecule agonists, qHTS assay (AID 1346982); also: nearly all actives have a fitted effect of over 35% in size; also: potency is read from the fitted curve at half-maximal effect
Outline: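 PXR-Luc HepG2 cells (CYP3A4 promoter-driven luciferase) were seeded in medium with 5% charcoal-stripped FBS, left 5 hr at 37 C, then exposed to compounds in DMSO for 24 hr. Luminescence was read after ONE-Glo addition.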

[15] = biological target: Cytochrome P450 2C19 (Homo sapiens) (UniProt P33261); assay: Cytochrome P450 Family 2 Subfamily C Member 19 (CYP2C19) small molecule antagonists: luciferase reporter qHTS assay (AID 1671197); also: nearly all actives have a fitted effect of over 65% in size; also: potency is read from the fitted curve at half-maximal effect; as to activity change, negative = inhibition: series mostly up to about 120 µM
Outline: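 Light output is proportional to CYP2C19 activity: proluciferin substrate is converted to luciferin, then detected by a luciferin detection reagent that also stops the 1 h, 37C NADPH-driven reaction. Ketoconazole serves as positive control.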

[16] = biological target: Cytochrome P450 2D6 (Homo sapiens) (UniProt P10635); assay: Cytochrome P450 Family 2 Subfamily D Member 6 (CYP2D6) small molecule antagonists: luciferase reporter qHTS assay (AID 1671196); also: nearly all actives have a fitted effect of over 50% in size; also: potency is read from the fitted curve at half-maximal effect; as to activity change, negative = inhibition: series mostly up to about 120 µM
Outline: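 CYP2D6 enzyme–substrate mix was held with compound for 10 min at room temperature, then NADPH regeneration solution was added and the reaction ran 1 h at room temperature. Luciferin product was detected by luminescence after 20 min with detection reagent.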

[17] = biological target: Nuclear receptor subfamily 1 group I member 2 (Rattus norvegicus) (UniProt Q9R1A7); assay: Rat pregnane X receptor (rPXR) activation by small molecules, qHTS assay (AID 1346983); details: rPXR luciferase reporter cells, One-Glo luminescence, 24 h; max activation: stronger effect = higher value; also: nearly all actives have a fitted effect of over 20% in size
Outline: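 Luminescent readout (One-Glo luciferase, 30 min room temperature) followed 24 hr compound treatment at 37 C of rPXR cells plated 2,000 per well and preincubated 5hr; qHTS format with compounds delivered in DMSO.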

[18] = biological target: Nuclear receptor subfamily 1 group I member 2 (Homo sapiens) (UniProt O75469); assay: CYP3A4 induction through human pregnane X receptor (PXR) by small molecules, qHTS assay (AID 1346984); also: nearly all actives have a fitted effect of over 40% in size
Outline: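 DPX-2 cells (HepG2 co-transfected with PXR and CYP3A4 promoter-luciferase) treated with compounds 24 h at 37C; luciferin-IPA CYP3A4 substrate 3uM final added for 3 h, then One-Glo; luminescence read. qHTS format.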

[19] = biological target: Nuclear receptor subfamily 1 group I member 2 (Homo sapiens) (UniProt O75469); assay: Human pregnane X receptor (PXR) activation by small molecules, qHTS assay (AID 1346985); also: nearly all actives have a fitted effect of over 40% in size
Outline: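 DPX-2 cells (HepG2 co-transfected with a PXR response element and a CYP3A4-promoter luciferase construct) were seeded at 2,000 per well, rested 5 hr at 37C, then exposed to DMSO-dissolved compounds for 24 hr. Activation was read as luciferase luminescence.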
% is scaled to controls: 0 for no effect and ±100 for the full control effect.

Thyrotropin-releasing hormone receptor (Homo sapiens), sequence (P34981 whole entry, looked up): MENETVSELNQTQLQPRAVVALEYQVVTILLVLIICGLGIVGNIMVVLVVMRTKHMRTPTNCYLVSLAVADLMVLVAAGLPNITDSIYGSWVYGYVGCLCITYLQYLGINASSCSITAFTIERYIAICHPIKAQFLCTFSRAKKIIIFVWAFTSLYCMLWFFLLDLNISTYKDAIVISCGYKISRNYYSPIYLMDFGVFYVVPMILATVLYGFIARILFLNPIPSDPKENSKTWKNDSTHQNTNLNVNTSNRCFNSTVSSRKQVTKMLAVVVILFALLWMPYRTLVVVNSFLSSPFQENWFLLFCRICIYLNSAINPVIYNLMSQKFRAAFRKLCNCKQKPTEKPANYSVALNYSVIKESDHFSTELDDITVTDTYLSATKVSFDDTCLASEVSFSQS
Nuclear receptor subfamily 1 group I member 2 (Homo sapiens), sequence (O75469 whole entry, looked up): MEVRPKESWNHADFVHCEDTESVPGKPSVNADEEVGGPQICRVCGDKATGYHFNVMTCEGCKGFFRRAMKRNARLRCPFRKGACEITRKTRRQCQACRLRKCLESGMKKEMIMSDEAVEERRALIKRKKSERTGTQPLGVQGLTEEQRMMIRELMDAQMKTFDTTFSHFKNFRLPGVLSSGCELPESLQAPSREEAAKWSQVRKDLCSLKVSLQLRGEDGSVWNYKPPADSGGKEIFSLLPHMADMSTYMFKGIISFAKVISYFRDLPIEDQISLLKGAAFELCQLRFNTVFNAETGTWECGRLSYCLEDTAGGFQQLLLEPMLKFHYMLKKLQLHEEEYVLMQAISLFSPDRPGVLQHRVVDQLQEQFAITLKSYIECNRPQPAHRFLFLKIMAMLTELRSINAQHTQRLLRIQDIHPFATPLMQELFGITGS
Cytochrome P450 2C19 (Homo sapiens), sequence (P33261 whole entry, looked up): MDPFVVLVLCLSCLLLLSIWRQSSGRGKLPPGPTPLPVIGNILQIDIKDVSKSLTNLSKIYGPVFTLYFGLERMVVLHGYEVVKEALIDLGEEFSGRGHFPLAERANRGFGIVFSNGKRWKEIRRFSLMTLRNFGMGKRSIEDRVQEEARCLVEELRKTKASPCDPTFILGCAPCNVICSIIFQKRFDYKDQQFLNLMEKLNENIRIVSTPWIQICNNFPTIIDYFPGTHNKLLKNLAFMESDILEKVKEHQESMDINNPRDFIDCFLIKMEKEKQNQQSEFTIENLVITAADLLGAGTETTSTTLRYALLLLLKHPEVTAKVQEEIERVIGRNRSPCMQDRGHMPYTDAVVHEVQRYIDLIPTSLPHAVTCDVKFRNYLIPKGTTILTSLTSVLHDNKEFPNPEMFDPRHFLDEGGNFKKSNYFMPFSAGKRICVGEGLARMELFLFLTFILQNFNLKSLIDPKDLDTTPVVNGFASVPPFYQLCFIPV
Cytochrome P450 2D6 (Homo sapiens), sequence (P10635 whole entry, looked up): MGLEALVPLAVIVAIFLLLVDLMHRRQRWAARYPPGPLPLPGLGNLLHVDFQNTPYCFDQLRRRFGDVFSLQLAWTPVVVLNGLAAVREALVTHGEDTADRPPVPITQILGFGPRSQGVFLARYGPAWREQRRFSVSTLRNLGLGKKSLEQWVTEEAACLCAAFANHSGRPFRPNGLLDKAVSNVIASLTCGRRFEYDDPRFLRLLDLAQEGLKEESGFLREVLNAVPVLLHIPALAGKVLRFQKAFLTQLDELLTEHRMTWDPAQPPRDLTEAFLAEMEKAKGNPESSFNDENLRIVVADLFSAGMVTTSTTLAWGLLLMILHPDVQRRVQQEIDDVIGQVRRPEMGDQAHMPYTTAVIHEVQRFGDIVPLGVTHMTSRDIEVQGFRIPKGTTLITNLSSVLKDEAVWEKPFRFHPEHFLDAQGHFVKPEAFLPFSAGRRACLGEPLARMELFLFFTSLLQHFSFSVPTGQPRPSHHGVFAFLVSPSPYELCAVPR
Progesterone receptor (Homo sapiens), sequence (P06401 whole entry, looked up): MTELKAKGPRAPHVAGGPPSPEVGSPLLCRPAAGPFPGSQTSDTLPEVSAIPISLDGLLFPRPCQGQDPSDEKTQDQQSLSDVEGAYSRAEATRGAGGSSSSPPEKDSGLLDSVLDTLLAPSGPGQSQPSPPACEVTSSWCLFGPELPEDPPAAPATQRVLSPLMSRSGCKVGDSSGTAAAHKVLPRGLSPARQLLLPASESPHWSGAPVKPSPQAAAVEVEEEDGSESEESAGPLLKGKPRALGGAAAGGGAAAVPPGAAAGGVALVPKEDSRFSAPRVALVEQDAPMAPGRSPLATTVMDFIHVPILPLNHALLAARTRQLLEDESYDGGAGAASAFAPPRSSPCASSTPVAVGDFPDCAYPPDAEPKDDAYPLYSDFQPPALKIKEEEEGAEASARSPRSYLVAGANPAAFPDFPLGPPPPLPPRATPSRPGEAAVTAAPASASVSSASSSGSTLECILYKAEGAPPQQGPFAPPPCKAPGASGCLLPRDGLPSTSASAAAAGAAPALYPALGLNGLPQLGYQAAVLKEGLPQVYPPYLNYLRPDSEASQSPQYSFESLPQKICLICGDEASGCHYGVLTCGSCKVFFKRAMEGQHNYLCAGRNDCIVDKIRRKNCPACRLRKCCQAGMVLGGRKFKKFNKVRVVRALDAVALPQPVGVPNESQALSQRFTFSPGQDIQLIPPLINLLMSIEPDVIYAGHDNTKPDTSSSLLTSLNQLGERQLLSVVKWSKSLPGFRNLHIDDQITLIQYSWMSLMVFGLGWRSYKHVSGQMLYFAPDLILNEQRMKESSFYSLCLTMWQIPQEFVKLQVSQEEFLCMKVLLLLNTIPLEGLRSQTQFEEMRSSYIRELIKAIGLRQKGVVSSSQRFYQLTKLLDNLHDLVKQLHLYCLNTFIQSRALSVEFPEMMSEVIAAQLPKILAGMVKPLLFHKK
Nuclear receptor subfamily 1 group I member 2 (Rattus norvegicus), sequence (Q9R1A7 whole entry, looked up): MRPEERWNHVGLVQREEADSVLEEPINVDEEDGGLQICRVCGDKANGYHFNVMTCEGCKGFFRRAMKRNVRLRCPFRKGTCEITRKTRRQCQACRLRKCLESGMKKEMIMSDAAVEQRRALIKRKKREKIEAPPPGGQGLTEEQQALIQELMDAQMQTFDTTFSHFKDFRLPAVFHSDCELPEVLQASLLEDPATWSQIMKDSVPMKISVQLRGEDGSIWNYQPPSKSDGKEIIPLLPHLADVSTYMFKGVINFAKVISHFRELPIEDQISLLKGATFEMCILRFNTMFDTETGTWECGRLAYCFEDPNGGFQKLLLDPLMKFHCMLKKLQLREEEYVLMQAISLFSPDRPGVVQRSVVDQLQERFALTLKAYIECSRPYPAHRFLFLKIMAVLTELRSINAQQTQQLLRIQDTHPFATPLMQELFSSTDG

O=C(OCCOCCOCCOC(=O)c1ccccc1)c1ccccc1
active: Potency [14] 27.3 µM | Potency [15] 20 µM
inactive: Potency [1] | Potency [2] | Potency [3] | outcome [4] | outcome [5] | outcome [6] | outcome [7] | outcome [8] | Potency [9] | Potency [10] | Potency [11] | Potency [12] | Potency [13]

CC(CN=Cc1ccccc1O)N=Cc1ccccc1O (stereo unspecified)
inactive: Potency [1] | Potency [2] | Potency [3] | outcome [4] | outcome [5] | outcome [6] | outcome [7] | outcome [8] | Potency [9] | Potency [10] | Potency [11] | Potency [12] | Potency [13] | Potency [14] | Potency [15]
active: Potency [16] 35.6 µM

CCn1nc(Cc2ccccc2)cc1C1CCN(C[C@H]2C[C@H](N(C)[C@@H](C(=O)O)C(C)C)C[C@@H]2c2cccc(F)c2)CC1
active: Potency [16] 35.6 µM
inactive: Potency [2] | Potency [3] | outcome [5] | outcome [7] | outcome [8] | Potency [10] | Potency [11] | Potency [12] | Potency [14]

CCOc1ccc2c(c1)C(C)CC(C)(C)N2 (stereo unspecified)
active: Potency [14] 34.4 µM | Potency [15] 1.26 µM
inactive: Potency [2] | Potency [3] | outcome [5] | outcome [6] | outcome [7] | outcome [8] | Potency [10] | Potency [11] | Potency [12] | Potency [13]

CCCCCCCCCCCCCCCCCCCl
inactive: activity change, negative = inhibition [1] 7.9% [at 8.39 µM] | activity change, negative = cytotoxicity [2] -19.4% [at 8.39 µM] | activity change, negative = cytotoxicity [3] -1.64% [at 8.39 µM] | activity change, negative = cytotoxicity [5] 3.73% [at 6.97 µM] | activation [6] 1.95% [at 6.97 µM] | activity, negative = inhibition [7] 0.326% [at 4.65 µM] | activation [8] -0.417% [at 5.23 µM] | activity change, negative = cytotoxicity [9] -2.79% [at 8.39 µM] | caspase activation [10] 0.121% [at 8.39 µM] | caspase-3/7 activation [12] -1.95% [at 8.39 µM] | activation [14] 17.1% [at 8.39 µM] | activity change, negative = inhibition [16] -4.65% [at 10.5 µM]

Nc1cccc2c(=O)[nH][nH]c(=O)c12
active: Potency [16] 5.05 µM
inactive: Potency [1] | outcome [4] | outcome [5] | outcome [6] | Potency [9] | Potency [10] | Potency [11] | Potency [12] | Potency [13] | Potency [14] | Potency [15]

CC(C)C[C@H](NC(=O)[C@H](Cc1ccccc1)NC(=O)c1cnccn1)B(O)O
active: Potency [9] 0.0422 µM | Potency [10] 0.211 µM | Potency [11] 0.0168 µM | Potency [12] 0.0067 µM | Potency [13] 0.0841 µM | Potency [14] 0.0084 µM | Potency [15] 34.7 µM
inactive: Potency [2] | Potency [3] | outcome [4] | outcome [5] | outcome [7] | outcome [8] | max activation [17] -18.4% and -17.1% | Potency [18] | Potency [19] | Potency [16]

CCC(=O)O[C@]1(C(=O)COC)[C@@H](C)C[C@H]2[C@@H]3CCC4=CC(=O)C=C[C@]4(C)C3(F)[C@@H](O)C[C@@]21C (stereo partly specified)
active: Potency [14] 16.8 µM | Potency [16] 15.5 µM
inactive: Potency [1] | Potency [2] | outcome [4] | outcome [5] | Potency [9] | Potency [10] | Potency [11] | Potency [12] | Potency [13] | Potency [15]
